Measurements published in PubChem BioAssay (EPA / NIEHS).
Records with an inconclusive call do not appear. The source made the active and inactive calls. How the source made its calls, unless noted: active means hit-call score of the fitted dose curve at least 0.9, where 1 is the maximum; inconclusive means response in the unintended direction; inactive means score below 0.9.

How the values were obtained:
[1] = target: Glucocorticoid receptor (Homo sapiens) (UniProt P04150); assay: ATG_GR_TRANS: Attagene TRANS-FACTORIAL HepG2 Assay for human Glucocorticoid Receptor (GR) (AID 2282978); details: HepG2 Attagene TRANS GR reporter, mRNA transcription;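 further: activators score as hits since higher reporter transcript over DMSO is fitted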
Chain of Glucocorticoid receptor (Homo sapiens) (P04150 whole entry, looked up, the tested form may be a part): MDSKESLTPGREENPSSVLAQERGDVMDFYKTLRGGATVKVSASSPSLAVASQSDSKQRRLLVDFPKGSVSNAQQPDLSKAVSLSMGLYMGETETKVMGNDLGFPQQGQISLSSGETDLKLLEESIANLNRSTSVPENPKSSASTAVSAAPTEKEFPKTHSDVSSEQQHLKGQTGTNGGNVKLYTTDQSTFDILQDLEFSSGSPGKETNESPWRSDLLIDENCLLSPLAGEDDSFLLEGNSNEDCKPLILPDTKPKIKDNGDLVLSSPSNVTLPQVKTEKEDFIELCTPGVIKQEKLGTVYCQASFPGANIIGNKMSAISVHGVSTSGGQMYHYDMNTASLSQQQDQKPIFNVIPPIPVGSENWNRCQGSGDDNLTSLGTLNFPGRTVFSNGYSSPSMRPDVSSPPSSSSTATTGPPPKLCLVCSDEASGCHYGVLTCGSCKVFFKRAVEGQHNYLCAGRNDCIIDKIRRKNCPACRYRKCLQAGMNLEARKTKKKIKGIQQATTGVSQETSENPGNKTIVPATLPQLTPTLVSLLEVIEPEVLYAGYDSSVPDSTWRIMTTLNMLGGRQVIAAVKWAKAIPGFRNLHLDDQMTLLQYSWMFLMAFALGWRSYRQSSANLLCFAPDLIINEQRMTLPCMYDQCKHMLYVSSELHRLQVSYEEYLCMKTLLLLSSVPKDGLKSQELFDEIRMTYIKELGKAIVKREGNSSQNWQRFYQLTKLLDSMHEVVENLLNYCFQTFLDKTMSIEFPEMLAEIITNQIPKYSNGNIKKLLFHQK
Summary of the method: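 Measurement of GAL4-UAS-driven reporter mRNA in human HepG2 liver cells 24 h post-dosing, using RT-PCR with fluorescent labelling and capillary electrophoresis; the transfected constructs report exogenous NR-GAL4 chimera activity, fitted upward against DMSO.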

[2] = target: Bile acid receptor (Homo sapiens) (UniProt Q96RI1); assay: ATG_FXR_TRANS: Attagene TRANS-FACTORIAL HepG2 Assay for Farnesoid X Receptor (FXR) (AID 2282979); details: HepG2 Attagene TRANS FXR-GAL4 reporter transcription;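 further: hits raise reporter mRNA above DMSO so AC50 marks FXR activation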
Chain of Bile acid receptor (Homo sapiens) (Q96RI1 whole entry, looked up, the tested form may be a part): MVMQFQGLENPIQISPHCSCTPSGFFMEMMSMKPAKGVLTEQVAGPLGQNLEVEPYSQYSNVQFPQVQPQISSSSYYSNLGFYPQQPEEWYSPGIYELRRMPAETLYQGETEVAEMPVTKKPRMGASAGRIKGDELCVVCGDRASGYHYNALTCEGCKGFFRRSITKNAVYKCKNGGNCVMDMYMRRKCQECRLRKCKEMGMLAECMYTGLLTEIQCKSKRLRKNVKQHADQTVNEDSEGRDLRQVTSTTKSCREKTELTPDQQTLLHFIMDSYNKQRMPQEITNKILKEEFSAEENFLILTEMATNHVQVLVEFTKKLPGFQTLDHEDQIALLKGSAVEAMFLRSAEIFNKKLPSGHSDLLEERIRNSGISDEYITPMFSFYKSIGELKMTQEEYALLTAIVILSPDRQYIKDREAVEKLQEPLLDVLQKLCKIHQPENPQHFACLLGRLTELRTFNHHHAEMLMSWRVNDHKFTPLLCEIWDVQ
Summary of the method: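 Transient transfection of HepG2 with multiplexed GAL4-UAS reporter units; exogenous FXR-GAL4 chimera. Dose 24 h → TriZol RNA → oligo(dT) RT → PCR, 6-FAM primer extension, HpaI cut → CE. Gain vs DMSO.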

[3] = target: Oxysterols receptor LXR-alpha (Homo sapiens) (UniProt Q13133); assay: ATG_LXRa_TRANS: Attagene TRANS-FACTORIAL HepG2 Assay for human Liver X Receptor alpha (LXRa) (AID 2282980); details: HepG2 Attagene TRANS reporter, LXRa transactivation
Chain of Oxysterols receptor LXR-alpha (Homo sapiens) (Q13133 whole entry, looked up, the tested form may be a part): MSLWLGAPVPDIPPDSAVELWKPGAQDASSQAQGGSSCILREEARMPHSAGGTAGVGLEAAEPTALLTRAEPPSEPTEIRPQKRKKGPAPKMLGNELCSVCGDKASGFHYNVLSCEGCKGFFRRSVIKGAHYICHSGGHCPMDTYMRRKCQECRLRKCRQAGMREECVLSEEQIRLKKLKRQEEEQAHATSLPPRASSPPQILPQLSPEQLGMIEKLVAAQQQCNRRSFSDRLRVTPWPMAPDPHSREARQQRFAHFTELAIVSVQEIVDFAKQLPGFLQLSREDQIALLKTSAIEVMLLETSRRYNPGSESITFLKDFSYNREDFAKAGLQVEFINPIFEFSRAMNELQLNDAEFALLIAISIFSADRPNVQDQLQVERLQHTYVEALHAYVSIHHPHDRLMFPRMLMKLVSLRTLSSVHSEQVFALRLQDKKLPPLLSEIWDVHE
Summary of the method: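 Transfect HepG2 with GAL4-UAS multiplex reporter constructs (TRANS format, chimeric receptor-GAL4); treat 24 h; extract RNA, reverse-transcribe, PCR-amplify, FAM-label, HpaI-digest; resolve fragments by capillary electrophoresis. Upward response vs DMSO.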

[4] = target: Hepatocyte nuclear factor 4-alpha (Homo sapiens) (UniProt P41235); assay: ATG_HNF4a_TRANS: Attagene TRANS-FACTORIAL HepG2 Assay for human Hepatocyte Nuclear Factor 4 alpha (HNF4a) (AID 2282982); details: HepG2 HNF4a transactivation reporter, mRNA readout
Chain of Hepatocyte nuclear factor 4-alpha (Homo sapiens) (P41235 whole entry, looked up, the tested form may be a part): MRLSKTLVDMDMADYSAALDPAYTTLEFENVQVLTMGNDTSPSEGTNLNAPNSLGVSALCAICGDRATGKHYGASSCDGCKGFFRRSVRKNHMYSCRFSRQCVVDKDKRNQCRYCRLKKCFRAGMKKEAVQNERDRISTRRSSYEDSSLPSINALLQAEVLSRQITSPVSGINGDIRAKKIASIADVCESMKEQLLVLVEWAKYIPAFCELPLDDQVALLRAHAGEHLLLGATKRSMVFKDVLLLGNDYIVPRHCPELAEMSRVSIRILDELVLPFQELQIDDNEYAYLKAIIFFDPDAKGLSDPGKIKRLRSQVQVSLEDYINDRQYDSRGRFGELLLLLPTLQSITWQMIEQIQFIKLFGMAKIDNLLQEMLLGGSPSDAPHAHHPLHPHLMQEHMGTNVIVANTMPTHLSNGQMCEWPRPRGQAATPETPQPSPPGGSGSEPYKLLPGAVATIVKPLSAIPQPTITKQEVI
Summary of the method: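 Endpoint reflects transcriptional activation of a GAL4-UAS reporter by an HNF4a-GAL4 chimera in transfected HepG2 cells, 24 h post-dosing. Fluorescence from RT-PCR products separated by capillary electrophoresis; DMSO baseline.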

[5] = ATG_M_06_TRANS: Attagene TRANS-FACTORIAL HepG2 Assay for M06 Transcription Factor (Internal Marker) (AID 2282983); details: HepG2 Attagene TRANS M06 internal marker reporter;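 on AC50: potency for rise in reporter mRNA above DMSO baseline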
Summary of the method: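 Background control endpoint: reporter mRNA from transiently transfected HepG2 after 24 h dosing, detected by RT-PCR with capillary electrophoresis fluorescence. Analysed for gain versus DMSO.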

[6] = ATG_M_32_TRANS: Attagene TRANS-FACTORIAL HepG2 Assay for M32 Transcription Factor (Internal Marker) (AID 2282984); details: HepG2 Attagene TRANS M32 internal marker reporter;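 further: transcript level of a background control reporter unit measured by RT-PCR and capillary electrophoresis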
Summary of the method: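 Internal-marker readout from a multiplexed transcription reporter panel. HepG2 cells were transfected with GAL4-UAS reporter units, treated 24 hours, and reporter transcript levels determined by fluorescence after RT-PCR and capillary separation.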

[7] = target: Nuclear receptor subfamily 4 group A member 2 (Homo sapiens) (UniProt P43354); assay: ATG_NURR1_TRANS: Attagene TRANS-FACTORIAL HepG2 Assay for human Nuclear Receptor Related Protein 1 (NURR1) (AID 2282985); details: HepG2 Attagene TRANS reporter, mRNA readout
Chain of Nuclear receptor subfamily 4 group A member 2 (Homo sapiens) (P43354 whole entry, looked up): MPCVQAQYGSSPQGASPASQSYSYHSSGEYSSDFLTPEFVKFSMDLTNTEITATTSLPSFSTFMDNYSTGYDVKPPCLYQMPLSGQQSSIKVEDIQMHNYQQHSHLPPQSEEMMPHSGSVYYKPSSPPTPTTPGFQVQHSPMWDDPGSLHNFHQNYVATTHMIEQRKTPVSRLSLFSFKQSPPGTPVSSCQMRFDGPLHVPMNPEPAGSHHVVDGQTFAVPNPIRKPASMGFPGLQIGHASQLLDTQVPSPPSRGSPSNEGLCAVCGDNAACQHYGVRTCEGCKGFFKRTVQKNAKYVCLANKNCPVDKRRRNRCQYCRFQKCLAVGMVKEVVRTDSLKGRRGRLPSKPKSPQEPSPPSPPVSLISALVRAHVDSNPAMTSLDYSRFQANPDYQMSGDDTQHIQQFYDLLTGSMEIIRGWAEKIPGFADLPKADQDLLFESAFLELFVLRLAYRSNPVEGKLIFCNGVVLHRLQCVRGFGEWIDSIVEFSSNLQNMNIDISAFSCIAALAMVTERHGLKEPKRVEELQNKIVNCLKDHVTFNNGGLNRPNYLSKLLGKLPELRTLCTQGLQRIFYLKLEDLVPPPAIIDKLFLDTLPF
Summary of the method: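 Endpoint: reporter mRNA increase relative to DMSO. HepG2 cells transfected with reporter units, treated 24 h; RNA processed by RT-PCR, labelling, HpaI digestion and capillary electrophoresis.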

[8] = target: Transcriptional activator Myb (Homo sapiens) (UniProt P10242); assay: ATG_Myb_CIS: Attagene CIS-FACTORIAL HepG2 Assay for human Myeloblastosis (Myb) Proto-Oncogene Transcription Factor (AID 2282986; active means hit-call score of the fitted dose curve at least 0.9, where 1 is the maximum; inactive means score below 0.9); details: HepG2 Attagene CIS-FACTORIAL Myb reporter transcription; actives raise or lower the signal
Chain of Transcriptional activator Myb (Homo sapiens) (P10242 whole entry, looked up): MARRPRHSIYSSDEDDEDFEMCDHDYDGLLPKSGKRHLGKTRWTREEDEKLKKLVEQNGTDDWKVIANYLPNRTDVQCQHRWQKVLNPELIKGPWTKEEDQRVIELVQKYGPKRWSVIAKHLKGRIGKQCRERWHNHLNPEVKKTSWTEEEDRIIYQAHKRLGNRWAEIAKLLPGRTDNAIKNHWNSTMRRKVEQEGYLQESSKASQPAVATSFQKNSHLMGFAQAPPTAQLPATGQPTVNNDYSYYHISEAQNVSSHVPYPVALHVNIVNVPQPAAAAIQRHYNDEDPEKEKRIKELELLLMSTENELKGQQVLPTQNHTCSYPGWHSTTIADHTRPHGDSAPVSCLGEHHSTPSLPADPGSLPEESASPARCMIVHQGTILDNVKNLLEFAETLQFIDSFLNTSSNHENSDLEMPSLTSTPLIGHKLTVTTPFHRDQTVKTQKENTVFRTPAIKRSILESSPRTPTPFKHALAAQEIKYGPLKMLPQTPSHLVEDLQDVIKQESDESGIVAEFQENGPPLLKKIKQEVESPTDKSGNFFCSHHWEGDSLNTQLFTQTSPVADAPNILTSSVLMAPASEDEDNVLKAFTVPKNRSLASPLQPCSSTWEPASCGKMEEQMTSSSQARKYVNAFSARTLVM
Summary of the method: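 Fluorescence signals from capillary electrophoresis of RT-PCR-amplified reporter cDNA give the read-out. Cells: HepG2 transfected with multiple cis-regulated reporter units. Exposure lasts 24 hours; DMSO defines baseline for gain or loss of signal.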

[9] = target: Nuclear respiratory factor 1 (Homo sapiens) (UniProt Q16656); assay: ATG_NRF1_CIS: Attagene CIS-FACTORIAL HepG2 Assay for human Nuclear Respiratory Factor 1 (NRF1) Orphan Gene (AID 2282987; active means hit-call score of the fitted dose curve at least 0.9, where 1 is the maximum; inactive means score below 0.9); details: HepG2 NRF1 cis-element reporter, Attagene multiplex; actives raise or lower the signal
Chain of Nuclear respiratory factor 1 (Homo sapiens) (Q16656 whole entry, looked up): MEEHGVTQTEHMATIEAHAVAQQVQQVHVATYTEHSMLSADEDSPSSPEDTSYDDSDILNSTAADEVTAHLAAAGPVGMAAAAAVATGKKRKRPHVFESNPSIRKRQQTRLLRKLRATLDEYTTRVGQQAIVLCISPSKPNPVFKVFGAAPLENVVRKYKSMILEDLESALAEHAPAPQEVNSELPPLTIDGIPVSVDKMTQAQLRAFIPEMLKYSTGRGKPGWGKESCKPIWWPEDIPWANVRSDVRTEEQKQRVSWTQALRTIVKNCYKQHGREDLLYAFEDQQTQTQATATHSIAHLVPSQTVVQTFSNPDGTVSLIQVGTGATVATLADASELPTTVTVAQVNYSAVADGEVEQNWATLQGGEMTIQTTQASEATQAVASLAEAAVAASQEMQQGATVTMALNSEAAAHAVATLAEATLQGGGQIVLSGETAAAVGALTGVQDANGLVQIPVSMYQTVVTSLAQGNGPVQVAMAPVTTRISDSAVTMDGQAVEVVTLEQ
Summary of the method: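 Transcriptional reporter readout, one component of a 52-endpoint multiplexed HepG2 panel. Exposure 24 h; mRNA detected via RT-PCR and fluorescent capillary electrophoresis; fitting in both directions against DMSO.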

[10] = target: Oxysterols receptor LXR-beta (Homo sapiens) (UniProt P55055); assay: ATG_LXRb_TRANS: Attagene TRANS-FACTORIAL HepG2 Assay for human Liver X Receptor beta (LXRb) (AID 2282981); details: HepG2 Attagene TRANS GAL4-LXRb reporter, mRNA
Chain of Oxysterols receptor LXR-beta (Homo sapiens) (P55055 whole entry, looked up, the tested form may be a part): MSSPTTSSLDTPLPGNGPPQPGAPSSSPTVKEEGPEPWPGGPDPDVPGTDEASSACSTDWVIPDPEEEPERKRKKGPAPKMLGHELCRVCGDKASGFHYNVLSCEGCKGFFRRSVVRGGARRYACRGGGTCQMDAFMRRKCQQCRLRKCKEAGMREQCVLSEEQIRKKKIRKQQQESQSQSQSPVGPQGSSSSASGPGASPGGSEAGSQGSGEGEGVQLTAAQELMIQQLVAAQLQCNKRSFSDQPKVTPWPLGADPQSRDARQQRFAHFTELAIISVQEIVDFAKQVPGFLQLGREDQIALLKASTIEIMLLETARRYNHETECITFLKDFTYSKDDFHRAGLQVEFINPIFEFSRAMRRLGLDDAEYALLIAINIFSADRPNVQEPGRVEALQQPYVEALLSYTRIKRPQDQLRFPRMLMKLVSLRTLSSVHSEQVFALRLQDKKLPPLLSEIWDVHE
Summary of the method: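 Multiplexed reporter assay, HepG2, 24 h dosing. Fluorescence of labelled RT-PCR products after capillary electrophoresis gives transcript level; positive fitting direction relative to DMSO.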

Measured: AC50

COC(=O)C1=C(C)NC(C)=C(C(=O)OCC(C)C)C1c1ccccc1[N+](=O)[O-] (stereo not drawn)
active: [9] 15.4 µM
not listed: [10]
inactive: all other assays above

CC1=NN(c2cc(S(=O)(=O)O)ccc2Cl)C(=O)C1N=Nc1ccccc1 (stereo not drawn)
not listed: [7]
inactive: all other assays above

Nc1nc2ccccc2[nH]1
not listed: [4]
inactive: all other assays above

CC(C)c1ccc2c(c1)CC[C@H]1[C@](C)(CN)CCC[C@]21C
active: [5] 5.45 µM
not listed: [6]
inactive: all other assays above

CCCCCC/C=C\CCCCCCCC(=O)O
not listed: [3] | [6] | [10]
inactive: all other assays above

CC(=O)c1ccc[nH]1
inactive: [1] | [2] | [3] | [10] | [8] | [9]

C#CC1(O)CC[C@H]2[C@@H]3CCC4=CCCC[C@@H]4[C@H]3CC[C@@]21C (stereo partly drawn)
inactive: [1] | [2] | [4] | [8] | [9]
active: [3] 1.46 µM | [10] 1.81 µM

CCCCCCCCCCc1ccccc1
inactive: [1] | [2] | [10] | [5] | [7] | [8]

O=C1c2cccc(O)c2C(=O)c2c(O)cc(CO)cc21
inactive: [1] | [2] | [3] | [7] | [8] | [9]

O=C(Nc1cccc(C(F)(F)F)c1)c1cc(Br)cc(Br)c1O
active: [9] 172 µM
not listed: [3] | [6] | [10]
inactive: all other assays above

CCCCCCOC(=O)C(C)CC (stereo not drawn)
inactive: [1] | [2] | [3] | [4] | [8] | [9]

Cc1cnc(NC(=O)C2=C(O)c3ccccc3S(=O)(=O)N2C)s1
not listed: [4] | [9] | [10]
inactive: all other assays above

O=C1CCCCCCCCCCCCCCCO1
not listed: [4]
inactive: all other assays above

O=S(=O)(O)c1ccccc1C=Cc1ccc(-c2ccc(C=Cc3ccccc3S(=O)(=O)O)cc2)cc1
not listed: [4] | [5] | [10]
inactive: all other assays above

CCN(CCC#N)c1ccc(N=Nc2c(Cl)cc([N+](=O)[O-])cc2Cl)cc1
not listed: [6]
inactive: all other assays above

Oc1ccc(Cl)cc1Cc1cc(Cl)ccc1O
not listed: [6] | [7]
inactive: all other assays above

CCOC(F)(F)C(F)(F)C(F)(F)C(F)(F)F
not listed: [4] | [10]
inactive: all other assays above

O=C(O)CC(C(=O)O)C(CC(=O)O)C(=O)O (stereo not drawn)
not listed: [3] | [4] | [7]
inactive: all other assays above

C=CC(=O)OCC(Br)CBr (stereo not drawn)
inactive: [1] | [2] | [6] | [7] | [8] | [9]

O=C1Nc2ccccc2C1(c1ccc(O)cc1)c1ccc(O)cc1
active: [2] 10.5 µM
not listed: [3] | [4] | [7]
inactive: all other assays above

CC(=O)[C@@]1(O)CC[C@H]2[C@@H]3C[C@H](C)C4=CC(=O)C=C[C@]4(C)[C@@]3(F)[C@@H](O)C[C@@]21C
active: [1] 0.221 µM
inactive: [2] | [3] | [10] | [8] | [9]

Nc1ccc(Cl)cc1Cl
not listed: [3] | [4] | [8]
inactive: all other assays above

CCCCCCCCO[C@@H]1O[C@H](CO)[C@@H](O)[C@H](O)[C@H]1O
not listed: [3] | [5] | [9]
inactive: all other assays above

Cc1cccc(N(C)C(=S)Oc2ccc3ccccc3c2)c1
active: [7] 44.1 µM
not listed: [4] | [10]
inactive: all other assays above

CCCCNc1ccc(NCCCC)c2c1C(=O)c1ccccc1C2=O
not listed: [4] | [10]
inactive: all other assays above

CCOc1nc(F)cc2nc(S(=O)(=O)Nc3c(Cl)cccc3C(=O)OC)nn12
inactive: [1] | [2] | [10] | [5] | [8] | [9]

CCC(C)OC(=O)c1ccc(O)cc1 (stereo not drawn)
not listed: [2] | [9]
inactive: all other assays above

c1ccc(CCCc2ccncc2)cc1
not listed: [3]
inactive: all other assays above
